Assay outcomes deposited in PubChem by National Center for Advancing Translational Sciences (NCATS).
Most compounds without a hit are left out; they make up all but 3% or so of the library.
KCNH2 3.1 inh: inhibitors of human KCNH2 3.1 potassium channel isoform | U2OS KCNH2 3.1, thallium flux FluxOr; stronger effect = lower value | activity change, % (tested at about 1.8 µM) | actives 0.95% (n = 340,000) | AID 720553;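 active = maximum activity change below -70%; inconclusive = maximum activity change from -70% to -50%; inactive = maximum activity change above -50%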;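 note: thallium influx rate constant from kinetic fluorescence after stimulation buffer; % is set by controls: 0 for no effect and ±100 for the full control effect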
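Thallium flux via FluxOr fluorescence (Red40 quencher, 45 min loading) in U2OS cells virally expressing the KCNH2 3.1 isoform (1.77 x 10^8 /mL virus, overnight at 37 C). Rate constants from 2-min kinetic reads post-stimulation, normalised to positive and negative controls.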
LDHA block: inhibitors of human lactate dehydrogenase A | actives 0.15% (n = 480,000) | purified LDHA, NADH/diaphorase-resazurin fluorescence; stronger effect = lower value | AID 1347041 | activity change, % (values are at about 110 or 230 µM) | P00338; in the data active = activity change below about -30%; inconclusive = mostly about -25% to -30%;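 note: plate controls were DMSO wells for no effect and wells without enzyme for full effect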
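Remaining NADH was detected by diaphorase (0.133 mg/mL) converting 37 µM resazurin to fluorescent resorufin, read at 0 and 20 minutes. The preceding 5-minute room-temperature reaction used 2 nM LDHA, 0.2 mM sodium pyruvate and 0.06 mM NADH at pH 7.4.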
ClpP mod: qHTS Assay for Activators of ClpP; purified B. subtilis ClpP, FRET peptide cleavage, 20 min; actives 1.9% (n = 340,000); AID 651965, 2013; ATP-dependent Clp protease proteolytic subunit (Bacillus subtilis (strain 168)), P80244; Potency, µM (highest dose often 57.5 µM), for inactives: at the top dose activity change, negative = active; active = well fitted falling curve with a large enough effect; inconclusive = small, poorly fitted or top-dose-only effect; inactive = no such curve, though single readings can be large or run the other way; note: potency is the fitted concentration of half-maximal effect; the source files actives as falling curves though it sought activators and does not explain the sign; nearly all actives have a fitted effect of over 65% in size
Target sequence (P80244 whole entry, looked up): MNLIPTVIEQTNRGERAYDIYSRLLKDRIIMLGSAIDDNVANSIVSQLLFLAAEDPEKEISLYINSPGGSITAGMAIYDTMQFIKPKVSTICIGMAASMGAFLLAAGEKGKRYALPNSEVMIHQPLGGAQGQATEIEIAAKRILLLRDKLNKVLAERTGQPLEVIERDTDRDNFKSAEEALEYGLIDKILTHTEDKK
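ClpP 10 microg/mL final, pH 8 Tris/KCl buffer with BSA, glycerol, Tween-20; compound pinned in; FRET-FV substrate; RT 20 min; Ex320/Em430; ΔFRET vs ADEP 5.8 microM, DMSO, no enzyme.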
12-LOX inh: inhibitors of human 12S-lipoxygenase ALOX12; P18054; AID 1671190; purified 12hLO, xylenol orange hydroperoxide absorbance; Potency, µM (doses to about 108 µM), without a hit: at the highest dose activity change, negative = inhibition, most hits filed as inhibitors; actives 1.1% (n = 580,000); active = well fitted inhibition curve with a large enough effect; inconclusive = small, poorly fitted or top-dose-only effect, or another doubt; inactive = no such curve, though single readings can be large or run the other way; note: potency is the fitted concentration of half-maximal effect; % is set by controls: 0 for no effect and ±100 for the full control effect
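Hydroperoxide product was detected by ferrous iron/xylenol orange as the 573 to 405 nm absorbance ratio. Arachidonic acid at 40 uM (final) was turned over for 30 min at room temperature by 150 nM human 12hLO, pH 7.0 Hepes buffer, after 15 min compound preincubation.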
KCNH2 WT inh: blocks the wildtype human KCNH2 potassium channel | activity change, % at 1.84 µM | Q12809 | actives 0.37% (n = 340,000) | U2OS, BacMam KCNH2, thallium flux FluxOr; stronger effect = lower value;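 active = maximum activity change below -70%; inconclusive = maximum activity change between -70% and -50%; inactive = maximum activity change above -50%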; note: % is set by controls: 0 for no effect and ±100 for the full control effect
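U2OS cells transduced with wild-type KCNH2 virus are loaded with FluxOr dye for 45 min, and thallium flux is measured in kinetic reads before and after stimulation buffer. Rate constants are normalized to DMSO controls.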
BCR signal inh: chronic active BCR signaling inhibition; ABC-DLBCL IkBa-CBG/CBR reporter, luminescence ratio, 4 h; Potency, µM (series often up to 46.1 µM), inactives show at the highest dose activity change, negative = inhibition, usual class: inhibitors; actives 0.05% (n = 340,000); AID 493014; active = well fitted inhibition curve with a large enough effect in the signal ratio, with a control signal flat, not every such curve was filed as active; inconclusive = small, poorly fitted or top-dose-only effect, or effect the other way, or a change in a side signal; the % refers to the signal ratio;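 note: potency is the fitted concentration of half-maximal effect; plate controls were basal doxycycline-induced cells for no effect and cells given 10 µM MG132 for full effect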
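Cell line TMD8 (human ABC DLBCL), stably expressing tet-inducible CBG68-IkBa fusion and CBR; IMDM/0.5% FBS; cpd up to 46 uM; dox induction, 4 h, 37C/5% CO2; dual luminescence; green/red ratio; MG132 control.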
The depositor's hits bear a star; ! = not confirmed by another sample.

Results for COc1ccc(NC(=O)c2cccc(N3C(=O)C4C5CCC(C5)C4C3=O)c2)cc1 (centres undefined) ?
KCNH2 3.1 inh: -4; LDHA block: -4; ClpP mod: -3%; 12-LOX inh: 6.3µM*; KCNH2 WT inh: 6; BCR signal inh: inconclusive

What do the screens show for `C/C(=N/O)c1ccc2c(c1)OCCOCCOc1cc(/C(C)=N/O)ccc1OCCOCCO2`?
KCNH2 3.1 inh: -74*; LDHA block: -6; ClpP mod: 0%; 12-LOX inh: -9%; KCNH2 WT inh: -42; BCR signal inh: -1%

What do the screens show for `N#Cc1c(N)nc2c(c1-c1ccncc1)CCCCC2`?
KCNH2 3.1 inh: 20; LDHA block: 5; ClpP mod: 22µM*; 12-LOX inh: -9%; KCNH2 WT inh: 8; BCR signal inh: 6%

What do the screens show for `O=C1CCc2cc(S(=O)(=O)NC(C(=O)N3CCN(c4ccccn4)CC3)c3ccccc3)ccc2N1` (centres undefined)?
KCNH2 3.1 inh: -8; LDHA block: -4; ClpP mod: -14%; 12-LOX inh: -2%; KCNH2 WT inh: -117*; BCR signal inh: inconclusive

How did CC(CC(=O)O)CC(=O)N1CCOCC1 (centres undefined) do in these assays?
LDHA block: 6; 12-LOX inh: -3%

Results for O=C(/C=N/O)Nc1ccccc1[N+](=O)[O-] ?
LDHA block: 1; 12-LOX inh: inconclusive

Results for Cc1nn2c(c1-c1ccnn1C(C)C)N(Cc1ccc(C(=O)O)s1)CCC2 ?
12-LOX inh: 28µM*

Results for CCOc1ccc(-n2cnnn2)cc1S(=O)(=O)NCc1ccccc1 ?
KCNH2 3.1 inh: 12; LDHA block: -7; ClpP mod: 0%; 12-LOX inh: 4%; KCNH2 WT inh: 84; BCR signal inh: inconclusive

What do the screens show for `Cc1cccc(NC(=O)C23CC4CC(CC(Cl)(C4)C2)C3)c1`?
LDHA block: 9; 12-LOX inh: 6%

Results for O=C1NCc2ccccc2CC12CCN(Cc1ccc(-c3ccccc3)cc1)C2 (centres undefined) ?
12-LOX inh: 40µM*

What do the screens show for `Cc1noc(C)c1CNCC1(COc2cccnc2)C[C@@H](O)[C@@H](O)C1` (some centres undefined)?
12-LOX inh: 13µM*

What do the screens show for `O=C(O)c1cc(=O)c2ccccc2[nH]1`?
KCNH2 3.1 inh: 12; LDHA block: 8; ClpP mod: -14%; 12-LOX inh: 13µM*!; KCNH2 WT inh: 6; BCR signal inh: 12%

Results for Cc1cc(Nc2cc(C)on2)n2ncnc2n1 ?
KCNH2 3.1 inh: 11; LDHA block: 4; ClpP mod: 0%; 12-LOX inh: 1.3µM*; KCNH2 WT inh: -3; BCR signal inh: -1%

Results for COc1cc(/C=C/C(=O)C2C(=O)C=C(C)OC2=O)cc(Cl)c1OC(F)F (centres undefined) ?
LDHA block: 13; 12-LOX inh: 14µM*

What do the screens show for `Cc1cn2nc(C(=O)NCc3ccccc3C(F)(F)F)cc2c(N2CCCC2)n1`?
12-LOX inh: 49%

How did CCC(NC(=O)C1CC1)c1ccc(C)cc1 (centres undefined) do in these assays?
LDHA block: 4; 12-LOX inh: 5µM*

What do the screens show for `CSC(=S)N/N=C(\C)c1ccc(Br)cc1`?
KCNH2 3.1 inh: -1; LDHA block: 4; 12-LOX inh: 45µM*; KCNH2 WT inh: 1; BCR signal inh: 6%

How did COc1ccc(C)cc1C(=O)N1CC(=O)N(c2cccc(Cl)c2)CC1C (centres undefined) do in these assays?
12-LOX inh: 9%

What do the screens show for `COc1ccc(C(=O)CCC(=O)Nc2ccc(C)c(Cl)c2)cc1`?
LDHA block: 2; ClpP mod: 2%; 12-LOX inh: 4%; BCR signal inh: 8%

How did O=C(c1cccs1)N1C[C@@H](n2cc(C3CC3)nn2)[C@H](O)C[C@@H]1c1ccccc1 do in these assays?
KCNH2 3.1 inh: 2; LDHA block: -37*; ClpP mod: -1%; 12-LOX inh: 10%; KCNH2 WT inh: 5

How did Cc1cc(C(=O)N2CCCC3(CCNCC3)CC2)c2cnn(C(C)C)c2n1 do in these assays?
12-LOX inh: 20µM*

What do the screens show for `C=CCNc1nc(-c2ccc(CNC(=O)C(C)(C)C)s2)cs1`?
LDHA block: 7; 12-LOX inh: -27%

Results for Cc1ccc(NC(=O)Cn2cc(S(=O)(=O)Cc3cccc(Cl)c3)c3ccccc32)cc1C ?
LDHA block: -6; ClpP mod: -5%; 12-LOX inh: inconclusive

How did O=C(O)c1ccccc1-c1ccc(C=c2sc3nc4cc(Br)cnc4n3c2=O)o1 do in these assays?
LDHA block: 4; ClpP mod: -13%; 12-LOX inh: 7.9µM*

Results for CCOCCCNC(=S)NCCCNc1nc2ccc(C)cc2cc1C#N ?
12-LOX inh: -28%; BCR signal inh: -19%

Results for COc1ccc(C(C)O)cc1CSc1nc2ccccc2s1 (centres undefined) ?
LDHA block: -1; 12-LOX inh: 2%

Results for CCCCCn1nc(C(=O)OCC(=O)c2cc(C)n(CCC)c2C)c2ccccc2c1=O ?
LDHA block: 1; 12-LOX inh: -18%

Results for Cc1cccc(-c2n[nH]c(=S)n2Cc2ccccc2)c1 ?
KCNH2 3.1 inh: 0; LDHA block: -3; ClpP mod: -14%; 12-LOX inh: inconclusive; KCNH2 WT inh: 2; BCR signal inh: -11%

How did CC1CCCCC1NC(=O)c1ccc2ccccc2n1 (centres undefined) do in these assays?
LDHA block: 13; 12-LOX inh: 21%

What do the screens show for `CCOc1ccccc1NC(=O)C(c1ccccc1)N1CCN(CC(=O)N2CCOCC2)CC1` (centres undefined)?
KCNH2 3.1 inh: -83*; LDHA block: 1; ClpP mod: 0%; 12-LOX inh: 8%; KCNH2 WT inh: -3; BCR signal inh: inconclusive

How did O=C(CCN1C(=O)/C(=C/c2ccc3c(c2)OCO3)SC1=S)Nc1ccc(C(=O)O)cc1 do in these assays?
KCNH2 3.1 inh: 0; LDHA block: 0; 12-LOX inh: inconclusive; KCNH2 WT inh: 2; BCR signal inh: inconclusive

How did O=C(Nc1cccc2ccccc12)/C(=C\c1cccc([N+](=O)[O-])c1)NC(=O)c1cccs1 do in these assays?
KCNH2 3.1 inh: -86*; LDHA block: -5; ClpP mod: 1%; 12-LOX inh: 0%; KCNH2 WT inh: -103*; BCR signal inh: 0%
